According to PubChem BioAssay (Tox21):
Records with an inconclusive call do not appear. Calls of active or inactive are those of the source. Calls follow the shape of the full dose curve.

Assay: qHTS assay to identify small molecule antagonists of the sonic hedgehog signaling (Shh) pathway (AID 1259369); also: nearly all actives have a fitted effect of over 45% in size
Details: NIH/3T3 Gli1-Luc reporter, Shh antagonist, luminescence 24 h; series mostly up to 92.4 µM; activity change, negative = inhibition: at the top concentration
Source text: U.S. Tox21 Program National Center for Advancing Translational Sciences [NCATS] NIH Chemical Genomics Center [NCGC] U.S. Environmental Protection Agency [EPA] National Institutes of Environmental Health Sciences [NIEHS] National Toxicology Program [NTP] U.S. Food and Drug Administration [FDA] Tox21 Assay Overview: The sonic hedgehog (Shh) pathway is essential for normal embryonic development. Dysregulation of the Shh pathway can cause severe developmental defects in organs. Therefore chemicals that interfere with the pathway are potential developmental toxicants. A cell line designated 3T3Gli1-Luc (DMB/OARSA/CFSAN/FDA, Laurel, MD), a NIH/3T3 derived clone containing stably integrated Gli1-Luc reporter is used to detect chemical interference of the Shh pathway, by changes in the expression of the firefly Luc gene under the control of the Gli1 transcriptional response element. This cell line was used to screen Tox21 libraries for identifying and prioritizing the potential developmental toxicants that interfere Shh pathway. Conditioned medium-stimulated mode was used to screen for chemicals inhibiting Shh signaling.
Tox21 Assay Protocol Summary: 3T3 Gli1-Luc cells were dispensed at 2,000 per well in 5uL of culture medium into white solid bottom 1536-well plates (Greiner Bio-One, Monroe, NC) using a Multidrop Combi (Thermo Scientific, Waltham, MA) dispenser. The assay plates were incubated at 37 C and 5% CO2 for 4hr, and then 23nL of compounds dissolved in DMSO and positive control were transferred using a Pintool station (Wako, San Diego, CA). The compound transfer was followed by the addition of 1ul conditioned medium or assay buffer using two separate tips of Flying Reagent Dispenser (FRD, Aurora Discovery, San Diego, CA). The assay plates were incubated at 37C and 5% CO2 for 24hr. For luciferase read, 4uL of Amplite Luciferase reporter gene assay reagent (AAT Bioquest, Inc. Sunnyvale, CA) was added to each well of the assay plates using FRD and incubated at room temperature for 30min. The luminescence signal was measured using a ViewLux plate reader (Perkin Elmer, Shelton, CT).
% is scaled to controls: 0 for no effect and ±100 for the full control effect.

Row | SMILES | activity change, negative = inhibition
1 | O=S(=O)(O)CCN1CCN(CCO)CC1 | 13.6% (inactive)
2 | O=C(OCc1ccccc1)C(=O)OCc1ccccc1 | 5.25% (inactive)
3 | CCN(C)C(=O)Oc1cccc([C@H](C)N(C)C)c1 | -11.1% [at 42.5 µM] (inactive)
4 | On1nnc2ccccc21 | -2.32% (inactive)
5 | COc1ccc(S(=O)(=O)N2c3ccc(Cl)cc3[C@@](O)(c3ccccc3Cl)[C@H]2C(=O)N2CCC[C@@H]2C(N)=O)cc1OC | -16.8% [at 42.5 µM] (inactive)
6 | CC(=O)NCc1c(I)c(NC(C)=O)c(I)c(C(=O)O)c1I | 9.34% [at 42.5 µM] (inactive)
7 | N#Cc1ccc(C(=O)O)cc1 | 0% (inactive)
8 | CCCCCCCCC(=O)Cl | -3.58% (inactive)
9 | C=CCCCCCCCCCCCC | 21.1% (inactive)
10 | C=C(C)C(=O)OCc1ccccc1 | -0.414% (inactive)
11 | CC(C)C(=O)OCc1cccc(OC(=O)[C@@H]2N3C(=O)[C@@H](NC(=O)Cc4ccccc4)[C@H]3SC2(C)C)c1 | -20.7% [at 42.5 µM] (inactive)
12 | NS(=O)(=O)c1cc2c(cc1Cl)CN(C1CCCCC1)C2=O | -1.98% [at 42.5 µM] (inactive)
13 | O=C(O)CCSSCCC(=O)O | 23% (inactive)
14 | COc1nccnc1NS(=O)(=O)c1ccc(N)cc1 | 20.8% [at 42.5 µM] (inactive)
15 | O=C(OCC1(COC(=O)c2cccnc2)CCCC(COC(=O)c2cccnc2)(COC(=O)c2cccnc2)C1O)c1cccnc1 | 10.9% [at 42.5 µM] (inactive)
16 | C=C(C)C(=O)OCCOP(=O)(O)OCCOC(=O)C(=C)C | 9.45% (inactive)
17 | O=S(O)(O)=S | 0.751% [at 8.39 µM] (inactive)
18 | CCCCCCCCOS(=O)(=O)O | 0.621% (inactive)
19 | CN(CCOc1ccc(NS(C)(=O)=O)cc1)CCc1ccc(NS(C)(=O)=O)cc1 | 0.679% [at 42.5 µM] (inactive)
20 | COc1ccc(Br)c(C)c1 | 22.4% (inactive)

Row | SMILES | activity change, negative = inhibition
21 | O=C1CC(c2ccc(Cl)cc2)CC(=O)N1 | -9.42% [at 42.5 µM] (inactive)
22 | CCCC(=O)C(C)=O | 0% (inactive)
23 | CC(=O)c1ccc2c(c1)Cc1ccccc1-2 | -24.4% (inactive)
24 | CCC(C)(CCC(C)C)C(=O)O (stereo not given) | -1.29% (inactive)
25 | NCCS | 8.2% [at 42.5 µM] (inactive)
26 | C[Si](C)(C)C | -3.39% (inactive)
27 | CCCCC(CC)COCCO (stereo not given) | 0% (inactive)
28 | CCCCCCCCCC(C)=O | -4.01% (inactive)
29 | CCCCCOC(=O)CCC | 80.7% (inactive)
30 | CC(C)NCC(O)COc1ccc(COCCOC(C)C)cc1 (stereo not given) | 4.95% [at 42.5 µM] (inactive)
31 | COCCOC(=O)C1=C(C)NC(C)=C(C(=O)OC(C)C)C1c1cccc([N+](=O)[O-])c1 (stereo not given) | -19.8% [at 42.5 µM] (inactive)
32 | CC(COC(C)(C)C)OCCCO (stereo not given) | -8.5% (inactive)
33 | Cc1ccsc1/C=C/C1=NCCCN1C | -1.97% [at 42.5 µM] (inactive)
34 | CNS(=O)(=O)CCc1ccc2[nH]cc(C3CCN(C)CC3)c2c1 | -11.2% [at 42.5 µM] (inactive)
35 | O=C(NCCc1c[nH]c2ccccc12)c1cccnc1 | 3.19% [at 42.5 µM] (inactive)
36 | NNc1nnc(NN)c2ccccc12 | 14.6% [at 42.5 µM] (inactive)
37 | CC(C)CC(=O)O | 4% (inactive)
38 | CC(C)(C)c1cc(CCC(=O)NN)cc(C(C)(C)C)c1O | -6.43% (inactive)
39 | CCCOC(=O)C(C)O (stereo not given) | 17.8% (inactive)
40 | CC(CC=O)CCCC(C)(C)O (stereo not given) | 4.98% (inactive)
